Our source for the Inhibition values is ChEMBL document CHEMBL4296182, “CO-ADD screening of NIH NCI Diversity Set V”.

For part of these data: Entries with a potency or affinity are not part of this list.

The subject of one experiment is Staphylococcus aureus. The experiment in a line: Antibacterial activity against Staphylococcus aureus MRSA ATCC 43300 (CO-ADD:GP_020); MIC in CAMBH media using NBS plates, by Resazurin F(560/590). It counts as functional. Particulars: Concentration 20 uM, ASSAY_TEST Inhibition of Bacterial Growth, detection method Resazurin, Fluorescence (ex560/em590), MEDIA CAMHB, plate type 384well, CORNING #3640, time 18 hr.

The subject of the next experiment is Acinetobacter baumannii. Nature of the experiment: Antibacterial activity against Acinetobacter baumannii ATCC 19606 (CO-ADD:GN_034); MIC in CAMBH media using NBS plates, by Resazurin F(560/590). To be noted: Concentration 20 uM, ASSAY_TEST Inhibition of Bacterial Growth, detection method Resazurin, Fluorescence (ex560/em590), MEDIA CAMHB, plate type 384well, CORNING #3640, time 18 hr. It counts as functional. On the technique in general: The colour change of resazurin is a common sign of viable cells or microbes.

Another experiment deals with Escherichia coli. Nature of the experiment: Antibacterial activity against Escherichia coli ATCC 25922 (CO-ADD:GN_001); MIC in CAMBH media using NBS plates, by Resazurin F(560/590). It counts as functional. To be noted: Concentration 20 uM, ASSAY_TEST Inhibition of Bacterial Growth, detection method Resazurin, Fluorescence (ex560/em590), MEDIA CAMHB, plate type 384well, CORNING #3640, time 18 hr.

The subject of a further experiment is Klebsiella pneumoniae. To be noted: Concentration 20 uM; ASSAY_TEST Inhibition of Bacterial Growth; detection method Absorption (OD600); MEDIA CAMHB; plate type 384well; NBS; CORNING #3640; time 18 hr.
The next experiment concerns Candida albicans. Particulars: 20 µM.
The subject of a further experiment is Cryptococcus neoformans. Particulars: Concentration 20 uM; ASSAY_TEST Inhibition of Fungal Growth; detection method Resazurin; Absorption (OD600-OD570); plate type 384well; NBS; CORNING #3640.

For `O=C1NC(=O)C(=Cc2csc3ccccc23)C(=O)N1`, the Inhibition (as a rule, the change of the read-out against control, counted positive when it falls) in the experiment with Staphylococcus aureus is -1.57%; in the experiment with Acinetobacter baumannii it was 11.43%; in the experiment on Escherichia coli, 7.83%; with Klebsiella pneumoniae, 15.53%; in the experiment with Candida albicans, 23.9%; with Cryptococcus neoformans, -17.03%.
In the case of `O=c1cccc2n1C[C@H]1C[C@@H]2CN2CCCC[C@@H]12`, the Inhibition with Staphylococcus aureus is 6.92%; in the experiment with Acinetobacter baumannii, -12.51%; in the experiment on Escherichia coli, 5.34%; in the experiment with Klebsiella pneumoniae, 8.7%; with Candida albicans it was -0.36%; with Cryptococcus neoformans, -3.93%.
With `CCOP(=O)(OCC)/C(C#N)=C/c1ccc(-c2ccc(F)cc2F)o1`, the Inhibition with Staphylococcus aureus is 7.13%; in the experiment on Acinetobacter baumannii, -5.44%; with Escherichia coli it was 9.56%; in the experiment with Klebsiella pneumoniae it was 5.2%; in the experiment on Candida albicans, 10.3%; with Cryptococcus neoformans, -6.44%.
`O=C(OC1CCCCC1)c1ccccc1C(=O)OC1CCCCC1`: the Inhibition in the experiment with Staphylococcus aureus was -2.45%; in the experiment on Acinetobacter baumannii, -19.72%; with Escherichia coli it was -0.16%; in the experiment on Klebsiella pneumoniae it was 3.51%; in the experiment on Candida albicans, 7.38%; in the experiment with Cryptococcus neoformans, -2.99%.
With `COc1ccccc1[As](=O)(O)CC(O)COc1ccc(Cl)cc1Cl` (stereo not drawn), the Inhibition with Staphylococcus aureus is 12.48%; in the experiment with Acinetobacter baumannii it was -14.57%; in the experiment on Escherichia coli, 17.37%; in the experiment on Klebsiella pneumoniae, 8.74%; in the experiment on Candida albicans, -1.45%; in the experiment with Cryptococcus neoformans it was -2.68%.
As for `COc1ccc(C2=CC(c3ccc(OC)c(OC)c3)c3c(c4ccccc4oc3=O)O2)cc1OC` (stereo not drawn), the Inhibition is 20.66% in the experiment on Staphylococcus aureus; -10.24% in the experiment on Acinetobacter baumannii; 10.7% with Escherichia coli; 7.71% in the experiment with Klebsiella pneumoniae; 5.25% in the experiment with Candida albicans; -11.5% with Cryptococcus neoformans.
As for `CN1CCN(c2nc(N)c(Br)c(Cl)n2)CC1`, the Inhibition was 8.04% with Staphylococcus aureus; 10.68% in the experiment on Acinetobacter baumannii; 2.4% in the experiment with Escherichia coli; 16.05% in the experiment with Klebsiella pneumoniae; 2.84% with Candida albicans; -7.43% in the experiment with Cryptococcus neoformans.
As for `C=CCCC1(C2=CCCCC2)C(=O)NC(=O)NC1=O`, the Inhibition is 0.11% with Staphylococcus aureus; -12.21% in the experiment on Acinetobacter baumannii; 7.91% in the experiment with Escherichia coli; 12.33% in the experiment on Klebsiella pneumoniae; 3.67% with Candida albicans; -8.53% with Cryptococcus neoformans.
On to `C=CCNC(=S)Nc1ccc(OC(=O)Nc2ccc(Cl)c(Cl)c2)cc1`, for which the Inhibition in the experiment with Staphylococcus aureus was 9.35%; in the experiment with Acinetobacter baumannii, 4.81%; with Escherichia coli it was 5.81%; with Klebsiella pneumoniae it was 5.22%; with Candida albicans, 2.25%; in the experiment with Cryptococcus neoformans, -4.79%.
Take `COc1ccc(OC(=O)Nc2ccc([N+](=O)[O-])cc2OC)cc1`: the Inhibition with Staphylococcus aureus is 18.29%; in the experiment on Acinetobacter baumannii it was 11.17%; in the experiment on Escherichia coli, 1.72%; with Klebsiella pneumoniae, 8.07%; in the experiment on Candida albicans, -1.5%; with Cryptococcus neoformans, -6.88%.
Take `[Cl-].c1ccc(-c2nn(-c3ccccc3)[n+](-c3ccccc3)n2)cc1` [TETRAZOLIUM RED]: the Inhibition is -10.8% with Staphylococcus aureus; -19.48% in the experiment on Acinetobacter baumannii; 7.25% with Escherichia coli; 5.91% in the experiment on Klebsiella pneumoniae; 0.89% in the experiment with Candida albicans; -6.85% in the experiment with Cryptococcus neoformans.
On to `c1cc(C2N3CCCN2CC3)ccn1` (stereo not drawn), for which the Inhibition was 15.5% in the experiment with Staphylococcus aureus; -12.77% with Acinetobacter baumannii; 15.45% in the experiment with Escherichia coli; 9% in the experiment with Klebsiella pneumoniae; -1.44% with Candida albicans; -3.06% in the experiment on Cryptococcus neoformans.
Regarding `Cc1cc(OCCN2CC2)c2ccccc2n1`, the Inhibition in the experiment on Staphylococcus aureus is 14.36%; in the experiment on Acinetobacter baumannii, -8.46%; in the experiment on Escherichia coli, 11.83%; in the experiment with Klebsiella pneumoniae it was 5.11%; in the experiment on Candida albicans, -2.14%; in the experiment with Cryptococcus neoformans, -8.85%.
As to `CCC1CCC(C)N(N=O)C1` (stereo not drawn), the Inhibition in the experiment on Staphylococcus aureus is -0.88%; with Acinetobacter baumannii it was -14.6%; in the experiment with Escherichia coli it was 6.08%; with Klebsiella pneumoniae it was 7.29%; with Candida albicans, -0.7%; in the experiment with Cryptococcus neoformans, -1.16%.
Take `CC1(C)NC(=S)C(C)(C)N1N=O`: the Inhibition with Staphylococcus aureus was 8.42%; in the experiment on Acinetobacter baumannii, -13.11%; in the experiment with Escherichia coli, 8.85%; in the experiment with Klebsiella pneumoniae, 8.33%; in the experiment on Candida albicans, 5.47%; in the experiment on Cryptococcus neoformans, -2.68%.
Regarding `O=C1N[C@H]2[C@H](O)[C@H](O)[C@@H](O)[C@H](O)[C@@H]2c2cc3c(c(O)c21)OCO3` [PANCRATISTATIN], the Inhibition was 12.72% with Staphylococcus aureus; 6.17% with Acinetobacter baumannii; 0.6% in the experiment with Escherichia coli; 1.56% in the experiment on Klebsiella pneumoniae; 0.06% in the experiment with Candida albicans; -14.69% in the experiment on Cryptococcus neoformans.
Take `CCOP(=O)(OCC)/C(C#N)=C/c1ccc(Br)cc1`: the Inhibition in the experiment on Staphylococcus aureus was 9.27%; in the experiment with Acinetobacter baumannii it was 13.14%; in the experiment on Escherichia coli it was 8.82%; in the experiment on Klebsiella pneumoniae it was 9.61%; with Candida albicans, 2.02%; in the experiment on Cryptococcus neoformans it was -11.15%.
For `CC(C)(C)c1cc(C=C(C#N)C#N)cc(C(C)(C)C)c1O` [TYRPHOSTIN A9], the Inhibition with Staphylococcus aureus is -5.13%; with Acinetobacter baumannii, -9.85%; with Escherichia coli, 13.03%; in the experiment with Klebsiella pneumoniae, 23.47%; in the experiment on Candida albicans, 14.2%; in the experiment with Cryptococcus neoformans, 6.62%.
Turning to `CS(=O)(=O)O.O=C1CCC2(O)[C@@H]3Cc4ccc(O)c5c4[C@]2(CCN3Cc2ccoc2)C1O5` (stereo partly drawn), the Inhibition was 1.32% with Staphylococcus aureus; -2.4% in the experiment on Acinetobacter baumannii; -2.68% in the experiment with Escherichia coli; 10.23% with Klebsiella pneumoniae; 1.48% in the experiment on Candida albicans; -6.77% with Cryptococcus neoformans.
Consider `N=C(N)N/N=C/c1c(Cl)cccc1Cl` [GUANABENZ], for which the Inhibition in the experiment with Staphylococcus aureus was 5.03%; in the experiment on Acinetobacter baumannii, -12.8%; in the experiment with Escherichia coli, 13.45%; with Klebsiella pneumoniae it was 13.62%; with Candida albicans, -0.73%; with Cryptococcus neoformans, -12.66%.
Consider `O=P(OC1=CCCCC1)(c1ccccc1)c1ccccc1`, for which the Inhibition is 2.77% in the experiment with Staphylococcus aureus; -7.09% with Acinetobacter baumannii; 6.17% in the experiment on Escherichia coli; 9.43% in the experiment on Klebsiella pneumoniae; 4.11% in the experiment on Candida albicans; -2.72% in the experiment with Cryptococcus neoformans.
Take `CC[C@@]1(O)C(=O)OCc2c1cc1n(c2=O)Cc2cc3c(N)cccc3nc2-1` [9-AMINOCAMPTOTHECIN]: the Inhibition in the experiment with Staphylococcus aureus is 34.7%; with Acinetobacter baumannii, -5.64%; in the experiment on Escherichia coli it was 12.69%; with Klebsiella pneumoniae, 8.25%; in the experiment on Candida albicans, 4.9%; in the experiment on Cryptococcus neoformans it was -6.8%.
Regarding `Cc1c(C(=O)c2ccccc2)c2ccccc2n1C`, the Inhibition with Staphylococcus aureus was 14.29%; in the experiment with Acinetobacter baumannii it was -0.59%; with Escherichia coli, 13.79%; with Klebsiella pneumoniae, 4.42%; in the experiment with Candida albicans, 1.53%; in the experiment with Cryptococcus neoformans it was -16.28%.
